Assay [1] deals with Thioredoxin reductase 1, cytoplasmic (Rattus norvegicus) (UniProt O89049). In words: qHTS Assay for Inhibitors of Mammalian Selenoprotein Thioredoxin Reductase 1 (TrxR1) (AID 488773). Further: nearly all actives have a fitted effect of over 40% in size. Further: potency means the concentration at half of the fitted maximal effect. As to conditions: Potency: inhibition. In a few lines:
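Inhibition is scored from the loss of NADPH fluorescence between first and last reads of an 8-min kinetic run. Selenite (400 uM) was the substrate, added after 15 min compound preincubation at room temperature.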
A general note: qHTS replaces the single test concentration by a dilution series.

The target of assay [2] is Flap endonuclease 1 (Homo sapiens) (UniProt P39748). In words: qHTS Validation Assay for the Inhibitors of Human Flap endonuclease 1 (FEN1) (AID 488816). Further: on the % scale 0 is the no-effect control and ±100 the full control effect. The gist of the method:
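Steps: add FEN1 (10 nM reagent) or buffer only; pin compounds; hold 15 min at room temperature; start with substrate, 50 nM final; read at 0 and 15 min; correct, normalize and fit a four-parameter Hill curve.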

In assay [3] the target is M-phase phosphoprotein 8 (Homo sapiens) (UniProt Q99549). As to the kind of experiment: qHTS Validation Assay for Inhibitors for MPP8 Chromodomain Interactions with Methylated Histone Tails (AID 488949).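 Further: 50 nM MPP8 with 50 nM peptide preformed then compounds added for 30 min; AlphaScreen signal from MPP8 chromodomain bound to biotinylated H3K9me3 peptide; top concentration of the series differs between compounds; on the % scale 0 is the no-effect control and ±100 the full control effect; nearly all actives have a fitted effect of over 55% in size.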 In a few lines: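 50 nM MPP8 + 50 nM b-H3K9me3 peptide, PBS pH 7.4/0.01% Tween-20, 30 min RT; + cpd 30 min RT; + AlphaScreen donor/Ni-chelate acceptor beads 10 ug/mL final, 30 min dark; luminescence read.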

Assay [4] addresses Methanococcus maripaludis chaperonin (MmCpn) (UniProt Q6LX38). As to the kind of experiment: High-Throughput Screening for Modulators of Cytosolic Chaperonin Activity: MmCpn Primary Screen (AID 488978).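 Further: 50 nM MmCpn enzyme hydrolysing 30 µM ATP at 37 °C; 0% is about no effect.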 In a few lines: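 Steps: chaperonin 50 nM final; add compound, 5 min RT; start with ATP, 30 uM final; hold 10 min at 37C; add ADP Transcreener HTRF reagent, 5 min; read ex 320, em 590 and 665 nm.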

Assay [5] concerns the target Transient receptor potential cation channel subfamily V member 1 (Homo sapiens) (UniProt Q8NER1). As to the kind of experiment: HTS Assay for Compounds that Act as Enhancers of the Vanilloid Receptor 1 (AID 488979). Further: 0% is about no effect. In a few lines:
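TRPV1-expressing cells loaded with Fluo-8 calcium dye; compounds added and calcium influx read kinetically for 3 min (agonist phase), then capsaicin at EC20 added and read 2 min more for enhancement. Fluorescence ex 480/em 520 nm.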

Assay [6] addresses Thyrotropin receptor (Homo sapiens) (UniProt P16473). As to the kind of experiment: qHTS Assay for Antagonists of the Thyroid Stimulating Hormone Receptor (AID 488980). Further: series mostly up to about 58 µM; 0% is about no effect. The gist of the method: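 Readout is cAMP by HTRF competition between cellular cAMP and cAMP-d2 for a cryptate-labelled antibody. Antagonism was assessed in TSHR-transfected HEK293 cells stimulated with 4 nM TSH (EC80, final) in the presence of RO 20-1724.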

In assay [7] the target is D(1A) dopamine receptor (Homo sapiens) (UniProt P21728). As to the kind of experiment: HTS Assay for Allosteric Agonists of the Human D1 Dopamine Receptor: Primary Screen for Agonists (AID 488981). Further: potency means the concentration at half of the fitted maximal effect. On activation: 0% is about no effect. The gist of the method:
(§1)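 Tetracycline-induced HEK293 T-REx cells force-coupled to calcium signalling were incubated overnight at 30 C and dye-loaded at room temperature. Calcium flux over 180 s after compound addition flagged agonists; a further 180 s read after EC20 dopamine flagged potentiators.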

The target is the same in assay [8]. In words: HTS Assay for Allosteric Agonists of the Human D1 Dopamine Receptor: Primary Screen for Antagonists (AID 488983).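 Further: calcium flux response to an EC80 dopamine challenge measured with no-wash dye; nearly all actives have a fitted effect of over 65% in size.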 Further: potency means the concentration at half of the fitted maximal effect. The gist of the method: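 Calcium-flux read-out in inducible HEK293 T-REx cells expressing D1, dye-loaded 30–90 min at room temperature. Kinetic reads: 180 s after compound (agonist phase), then 180 s after an EC80 dopamine challenge.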
A short description of assay [9]: Validation screen for small molecules that induce genotoxicity in human embryonic kidney (HEK293T) cells expressing luciferase-tagged ELG1 (AID 493106). Further: 0% is about no effect. The gist of the method:
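ELG1-luciferase reporter readout (ONE-Glo, 30 min, room temperature) after 16 hr compound treatment at 37 °C of HEK293T cells at 2,000 per well. Rising luminescence flags genotoxic stress.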

Assay [10] concerns the target ATPase family AAA domain-containing protein 5 (Homo sapiens) (UniProt Q96QE3). In words: Validation screen for small molecules that inhibit ELG1-dependent DNA repair in human embryonic kidney (HEK293T) cells expressing luciferase-tagged ELG1 (AID 493107). Further: nearly all actives have a fitted effect of over 70% in size. Further: potency means the concentration at half of the fitted maximal effect. In a few lines:
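Luciferase read-out, ONE-Glo, 30 min at room temperature, follows 16 h co-exposure at 37 C of compound and the DNA-damaging agent 5-fluorouridine. Cells: HEK293T with ELG1-luciferase fusion, 2,000 per well, DMSO as vehicle.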

The target of assay [11] is Thyrotropin-releasing hormone receptor (Homo sapiens) (UniProt P34981). As to the kind of experiment: qHTS for Small Molecule Agonists and Allosteric Enhancers of Human TRH Receptor: Validation Screen for Agonists (AID 493127;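 active means calcium activation more than 3 SD above the typical response in the agonist read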;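 further: intracellular calcium rise by fluo-8 fluorescence before TRH EC20 addition; 0% is about no effect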). As to conditions: TRH receptor agonist cell assay; at 2 µM; stronger effect = higher value. In a few lines: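 Compound-evoked intracellular calcium release in fluo-8-loaded TRHR cells, read kinetically on FDSS (Ex 480/Em 530, 1 s/cycle) after 23 nL pintool transfer. Agonist phase preceded 10 nM TRH EC20 addition.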
Thyrotropin-releasing hormone receptor (Homo sapiens), sequence (P34981 whole entry, looked up): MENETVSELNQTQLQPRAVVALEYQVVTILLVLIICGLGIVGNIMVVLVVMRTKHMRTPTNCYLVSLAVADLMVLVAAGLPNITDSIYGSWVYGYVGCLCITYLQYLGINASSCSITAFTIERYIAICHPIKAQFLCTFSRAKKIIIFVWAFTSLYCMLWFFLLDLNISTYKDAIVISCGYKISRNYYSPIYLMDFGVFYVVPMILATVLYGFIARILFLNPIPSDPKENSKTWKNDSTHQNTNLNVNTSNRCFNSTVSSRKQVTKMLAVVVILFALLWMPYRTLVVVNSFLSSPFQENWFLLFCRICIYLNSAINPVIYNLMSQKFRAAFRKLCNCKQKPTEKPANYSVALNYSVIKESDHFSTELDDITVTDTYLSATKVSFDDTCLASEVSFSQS

The nature of assay [12]: Nrf2 qHTS screen for inhibitors: Validation (AID 493153; active means well fitted inhibition curve with a large enough effect in the main read-out, with a control signal flat, not every such curve was filed as active). As to conditions: Potency: luciferase luminescence; viability change: measured here: cytotoxicity max response. In a few lines: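 Concentration-response on A549 ARE_Fluc reporter cells exposed 18-24 h at 37 C, 5% CO2. Cytotoxicity read first by CellTiter-Fluor fluorescence (Ex 405/Em 525), then Nrf2 inhibition by BugLite luminescence after 15 min.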

A short description of assay [13]: qHTS for Inhibitors of Cell Surface uPA Generation: Validation Assay (AID 493164).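 Further: RAW 264.7 macrophage cells exposed to compound for 18 h; 0% is about no effect.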 The gist of the method: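 ATP-Lite luminescence read-out: ATP remains high when uPA activity-dependent LF translocation into the cytoplasm is blocked. RAW 264.7 cells, 18 h compound exposure at 37 C; 7-point titration, 2.45 nM to 38.3 uM final.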
The nature of assay [14]: Validation screen for small molecules that induce DNA re-replication in SW480 colon adenocarcinoma cells (AID 504364). Further: 0% is about no effect. In a few lines:
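Image-based DNA content read-out: Hoechst stain 40 min, total nuclear fluorescence intensity (ex 405 nm, em 500-530 nm) after 48 h compound exposure of 250 SW480 cells/well at 37 C, 5% CO2, versus DMSO vehicle.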

In assay [15] the target is Galactokinase (Homo sapiens) (UniProt P51570). As to the kind of experiment: qHTS Validation Assay for Inhibitors of Human Galactokinase (GALK) (AID 493189). Further: 0% is about no effect. In a few lines:
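5 nM GALK / 100 uM galactose / 35 uM ATP, 20 mM HEPES pH8.0, 5 mM MgCl2, 60 mM NaCl, 1 mM DTT, 0.01% BSA (final). RT 1 h; Kinase-Glo Plus luminescence.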

Assay [16] deals with D(1A) dopamine receptor (Homo sapiens) (UniProt P21728). As to the kind of experiment: HTS Assay for Allosteric Agonists of the Human D1 Dopamine Receptor: Primary Screen for Potentiators (AID 488982). Further: 0% is about no effect. The gist of the method: as §1
D(1A) dopamine receptor (Homo sapiens), sequence (P21728 whole entry, looked up): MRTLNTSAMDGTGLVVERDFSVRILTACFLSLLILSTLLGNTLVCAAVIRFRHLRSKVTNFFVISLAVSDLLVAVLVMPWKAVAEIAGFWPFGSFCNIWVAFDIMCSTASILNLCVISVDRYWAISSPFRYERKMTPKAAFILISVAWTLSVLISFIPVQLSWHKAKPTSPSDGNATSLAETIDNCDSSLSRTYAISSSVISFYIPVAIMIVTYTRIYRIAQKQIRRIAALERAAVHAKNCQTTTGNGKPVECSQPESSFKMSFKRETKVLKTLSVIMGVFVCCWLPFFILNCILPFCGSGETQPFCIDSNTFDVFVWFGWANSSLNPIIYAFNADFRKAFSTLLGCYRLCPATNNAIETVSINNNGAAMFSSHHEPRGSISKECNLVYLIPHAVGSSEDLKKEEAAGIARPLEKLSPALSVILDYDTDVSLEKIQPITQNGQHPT
The target of assay [17] is Chromobox protein homolog 1 (Homo sapiens) (UniProt P83916). As to the kind of experiment: qHTS Validation Assay for Inhibitors of HP1-beta Chromodomain Interactions with Methylated Histone Tails (AID 488953). Further: nearly all actives have a fitted effect of over 50% in size. Further: potency means the concentration at half of the fitted maximal effect. The gist of the method:
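AlphaScreen proximity signal from streptavidin donor and nickel chelate acceptor beads (final 10 ug/mL) after 30 min dark incubation. Compounds had 30 min at room temperature with preformed complex of 50 nM HP1-beta and 50 nM b-H3(1-18)K9me3 in PBS pH 7.4 with 0.01% Tween-20.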

Assay [18] has as its target Thioredoxin reductase 1, cytoplasmic (Rattus norvegicus) (UniProt O89049). In words: qHTS Assay for Substrates of Mammalian Selenoprotein Thioredoxin Reductase 1 (TrxR1) (AID 488772).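 Further: series mostly up to about 57 µM; 0% is about no effect; a drop in NADPH fluorescence below the no-compound background marks a TrxR1 substrate.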 The gist of the method:
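In this dual-purpose format, potential substrates are identified from the first fluorescence read after selenite addition, not from the 8-minute delta. Rat enzyme is preincubated with NADPH and then with compound at ~22 deg C.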

Assay [19] addresses ATP-dependent 6-phosphofructokinase (Trypanosoma brucei brucei) (UniProt O15648). As to the kind of experiment: qHTS Assay to Find Inhibitors of T. brucei phosphofructokinase: hit validation (AID 492961).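 Further: luminescence reports ADP formed as PFK phosphorylates fructose-6-phosphate with ATP; series mostly up to about 51 µM; on the % scale 0 is the no-effect control and ±100 the full control effect.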 The gist of the method: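 Reaction: 0.1 M triethanolamine pH 8.0, 5 mM MgCl2, F6P 0.5 mM, ATP 0.1 mM, PFK 1.25 nM, 45 min RT. Read-out: ADP-Glo luminescence. Analysis: concentration-response fits, classed by r2 and efficacy.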

The text below walks through data of PubChem BioAssay (NCATS).

Results filed as inconclusive are left out. The source made the active and inactive calls. Unless noted, the call rests on the fitted dose curve; in most records, active means well fitted curve in the direction sought with a large enough effect; inconclusive means small, poorly fitted or top-dose-only effect, or another doubt; inactive means no such curve, though single readings can be large; an effect the other way counts as inactive or inconclusive.

ATPase family AAA domain-containing protein 5 (Homo sapiens), sequence (Q96QE3 whole entry, looked up, the tested form may be a part): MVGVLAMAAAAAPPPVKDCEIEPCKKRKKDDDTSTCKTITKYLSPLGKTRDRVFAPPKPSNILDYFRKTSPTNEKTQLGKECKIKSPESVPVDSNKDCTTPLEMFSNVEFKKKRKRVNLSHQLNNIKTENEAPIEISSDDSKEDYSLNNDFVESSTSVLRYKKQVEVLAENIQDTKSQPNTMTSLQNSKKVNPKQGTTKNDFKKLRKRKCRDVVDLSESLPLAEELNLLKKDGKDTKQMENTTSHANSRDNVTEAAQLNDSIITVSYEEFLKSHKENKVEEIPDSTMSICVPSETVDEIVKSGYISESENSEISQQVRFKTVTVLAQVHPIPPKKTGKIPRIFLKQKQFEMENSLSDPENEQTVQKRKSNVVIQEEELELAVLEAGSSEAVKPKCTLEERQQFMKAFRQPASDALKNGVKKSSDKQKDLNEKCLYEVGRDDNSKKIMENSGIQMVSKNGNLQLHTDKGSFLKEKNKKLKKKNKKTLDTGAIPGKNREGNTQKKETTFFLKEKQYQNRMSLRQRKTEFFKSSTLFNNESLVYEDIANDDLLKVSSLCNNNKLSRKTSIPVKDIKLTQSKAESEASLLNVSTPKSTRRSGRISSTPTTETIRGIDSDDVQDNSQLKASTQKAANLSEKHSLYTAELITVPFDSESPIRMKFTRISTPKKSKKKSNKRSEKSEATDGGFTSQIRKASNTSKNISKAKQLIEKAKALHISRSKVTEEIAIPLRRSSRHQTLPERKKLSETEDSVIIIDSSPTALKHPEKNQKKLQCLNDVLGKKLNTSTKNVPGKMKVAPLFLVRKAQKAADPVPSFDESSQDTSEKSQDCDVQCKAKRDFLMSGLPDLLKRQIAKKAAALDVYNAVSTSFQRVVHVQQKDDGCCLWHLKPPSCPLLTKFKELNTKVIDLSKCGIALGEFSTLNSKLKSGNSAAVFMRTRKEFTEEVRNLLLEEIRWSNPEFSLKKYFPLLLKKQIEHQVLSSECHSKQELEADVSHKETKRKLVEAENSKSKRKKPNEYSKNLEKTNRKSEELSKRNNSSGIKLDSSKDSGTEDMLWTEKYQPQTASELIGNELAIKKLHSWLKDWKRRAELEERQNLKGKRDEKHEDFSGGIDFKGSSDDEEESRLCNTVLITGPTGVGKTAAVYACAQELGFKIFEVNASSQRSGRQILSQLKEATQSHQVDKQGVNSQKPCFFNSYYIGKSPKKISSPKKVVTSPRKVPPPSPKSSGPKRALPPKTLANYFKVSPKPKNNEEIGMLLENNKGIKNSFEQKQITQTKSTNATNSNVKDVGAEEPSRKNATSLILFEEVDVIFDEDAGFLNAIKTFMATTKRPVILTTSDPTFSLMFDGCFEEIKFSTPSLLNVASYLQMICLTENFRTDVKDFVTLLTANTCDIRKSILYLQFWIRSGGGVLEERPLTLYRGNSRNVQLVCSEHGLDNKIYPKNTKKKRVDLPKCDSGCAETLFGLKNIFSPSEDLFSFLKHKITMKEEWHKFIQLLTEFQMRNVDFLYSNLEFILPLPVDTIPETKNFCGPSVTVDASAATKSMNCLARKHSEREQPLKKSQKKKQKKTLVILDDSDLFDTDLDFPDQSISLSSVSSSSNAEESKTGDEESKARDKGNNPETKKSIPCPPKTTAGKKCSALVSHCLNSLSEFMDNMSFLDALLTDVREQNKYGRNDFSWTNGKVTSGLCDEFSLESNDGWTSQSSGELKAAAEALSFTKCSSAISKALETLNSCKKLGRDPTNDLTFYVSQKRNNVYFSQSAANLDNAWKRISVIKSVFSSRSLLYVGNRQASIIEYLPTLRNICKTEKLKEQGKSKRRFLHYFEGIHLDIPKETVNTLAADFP
Thyrotropin receptor (Homo sapiens), sequence (P16473 whole entry, looked up): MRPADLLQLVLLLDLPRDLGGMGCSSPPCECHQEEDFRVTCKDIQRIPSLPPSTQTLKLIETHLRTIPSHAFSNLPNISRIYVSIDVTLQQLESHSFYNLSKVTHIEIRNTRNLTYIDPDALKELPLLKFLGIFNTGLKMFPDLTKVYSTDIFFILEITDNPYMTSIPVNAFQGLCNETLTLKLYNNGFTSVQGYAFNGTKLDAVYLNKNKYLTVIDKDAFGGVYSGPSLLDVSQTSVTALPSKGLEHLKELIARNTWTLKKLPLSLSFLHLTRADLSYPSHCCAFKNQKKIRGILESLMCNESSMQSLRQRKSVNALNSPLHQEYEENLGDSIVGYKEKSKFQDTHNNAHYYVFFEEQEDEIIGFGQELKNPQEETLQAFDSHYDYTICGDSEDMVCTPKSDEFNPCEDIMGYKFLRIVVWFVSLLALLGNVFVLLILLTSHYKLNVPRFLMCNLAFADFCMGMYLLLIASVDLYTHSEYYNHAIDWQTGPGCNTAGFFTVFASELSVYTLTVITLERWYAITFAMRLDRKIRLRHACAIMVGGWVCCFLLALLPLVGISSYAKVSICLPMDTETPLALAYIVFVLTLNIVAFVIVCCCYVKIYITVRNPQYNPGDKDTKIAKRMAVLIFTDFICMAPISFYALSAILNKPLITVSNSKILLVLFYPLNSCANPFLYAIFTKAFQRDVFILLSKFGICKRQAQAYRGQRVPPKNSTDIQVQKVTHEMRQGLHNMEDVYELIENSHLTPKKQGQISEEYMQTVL
Galactokinase (Homo sapiens), sequence (P51570 whole entry, looked up): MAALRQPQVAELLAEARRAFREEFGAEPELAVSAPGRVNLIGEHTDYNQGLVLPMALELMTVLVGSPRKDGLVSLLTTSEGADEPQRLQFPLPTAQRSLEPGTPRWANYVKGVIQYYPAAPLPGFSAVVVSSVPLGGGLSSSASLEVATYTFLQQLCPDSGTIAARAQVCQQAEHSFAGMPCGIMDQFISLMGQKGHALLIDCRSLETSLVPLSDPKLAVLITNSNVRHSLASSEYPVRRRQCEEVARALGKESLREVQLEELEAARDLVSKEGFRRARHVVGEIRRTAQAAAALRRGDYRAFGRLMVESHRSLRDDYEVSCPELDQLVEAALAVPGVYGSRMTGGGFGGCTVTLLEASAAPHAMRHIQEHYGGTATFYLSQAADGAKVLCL
Flap endonuclease 1 (Homo sapiens), sequence (P39748 whole entry, looked up): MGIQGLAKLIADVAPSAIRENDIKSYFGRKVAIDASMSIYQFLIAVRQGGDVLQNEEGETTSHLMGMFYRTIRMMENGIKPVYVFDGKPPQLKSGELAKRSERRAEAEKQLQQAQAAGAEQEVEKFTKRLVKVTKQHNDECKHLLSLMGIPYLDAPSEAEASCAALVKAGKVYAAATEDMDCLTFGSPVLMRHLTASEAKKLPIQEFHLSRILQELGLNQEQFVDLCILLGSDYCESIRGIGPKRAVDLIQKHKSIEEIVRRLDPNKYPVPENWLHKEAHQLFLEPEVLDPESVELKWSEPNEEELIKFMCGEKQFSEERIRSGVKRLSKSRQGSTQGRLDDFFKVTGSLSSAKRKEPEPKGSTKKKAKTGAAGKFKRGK
Chromobox protein homolog 1 (Homo sapiens), sequence (P83916 whole entry, looked up): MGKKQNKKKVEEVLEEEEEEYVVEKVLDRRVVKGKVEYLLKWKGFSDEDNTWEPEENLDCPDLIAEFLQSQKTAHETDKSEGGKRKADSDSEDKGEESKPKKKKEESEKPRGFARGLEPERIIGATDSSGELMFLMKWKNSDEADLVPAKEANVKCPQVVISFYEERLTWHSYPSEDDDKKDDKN
Thioredoxin reductase 1, cytoplasmic (Rattus norvegicus), sequence (O89049 whole entry, looked up): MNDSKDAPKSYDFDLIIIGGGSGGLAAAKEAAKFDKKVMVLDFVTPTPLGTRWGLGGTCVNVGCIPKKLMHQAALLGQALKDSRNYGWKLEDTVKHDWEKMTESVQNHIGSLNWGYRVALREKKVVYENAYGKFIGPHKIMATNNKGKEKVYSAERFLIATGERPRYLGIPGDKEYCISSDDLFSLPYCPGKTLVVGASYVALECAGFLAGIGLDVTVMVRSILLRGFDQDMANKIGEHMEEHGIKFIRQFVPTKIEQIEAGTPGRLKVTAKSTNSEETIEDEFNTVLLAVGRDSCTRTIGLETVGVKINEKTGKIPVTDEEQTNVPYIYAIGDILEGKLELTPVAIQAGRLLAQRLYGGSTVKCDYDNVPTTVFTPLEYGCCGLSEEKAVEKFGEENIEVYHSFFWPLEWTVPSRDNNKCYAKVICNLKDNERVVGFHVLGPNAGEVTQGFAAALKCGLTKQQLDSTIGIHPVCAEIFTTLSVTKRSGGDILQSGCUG

With `C=CC(N)CCC(=O)O` (stereo not drawn), the Potency entry in [1], in assay [2], in assay [3], in assay [7], in [8] and in assay [9] was “inactive” each time. The Potency entry in assay [10], in [12] and in [14] was “inactive” each time. The result in assay [4], in assay [5], in assay [6] and in [13] was inactive. In assay [11], the activation was -0.0625% (inactive). Further, the viability change in assay [12] came out at 4.81%.
For `CC1CN(S(=O)(=O)c2cccc3cnccc23)CCN1` (stereo not drawn), the Potency entry in [1], in assay [2], in [3], in assay [7], in [8] and in assay [9] was “inactive” throughout. Also, the Potency result in assay [12], in assay [15] and in [14] was “inactive” each time. For the same compound, the call in assay [4], in assay [5], in [6] and in [13] was inactive. In addition, the Potency in assay [10] is 20.6 µM (active). In addition, the activation in assay [11] was 1.06% (inactive). Besides, the viability change in assay [12] was 1.98%.
Take `C=CC(=O)c1ccc(CCCCCC)cc1`: in [1], the Potency was 15 µM (active). The Potency entry in [2], in [3], in assay [7], in assay [16], in assay [9] and in assay [10] was “inactive” in each case. Besides, the Potency entry in assay [12] is “inactive”. For the same compound, the result in assay [4] and in assay [13] was inactive. In assay [12], the viability change was -13%.
For `CCCCCCCCCCCCCCCCCC(=O)NCC(COP(=O)([O-])OCC[N+](C)(C)C)OCC` (stereo not drawn), the Potency result in [1], in assay [2], in [3], in assay [17], in [12] and in assay [15] was “inactive” throughout. In addition, the result in assay [5], in [6] and in [13] was inactive. The Potency in assay [7] was 10 µM (active); in assay [8] it was 12.6 µM (active). The activation in [11] is 2.19% (inactive). In addition, the viability change in assay [12] amounted to 1.48%.
Regarding `CO/S(=N\S(=O)(=O)c1ccc(Cl)cc1)c1ccc([N+](=O)[O-])cc1` (stereo not drawn), the Potency entry in assay [1], in assay [2], in assay [3], in assay [7], in [16] and in assay [8] was “inactive” each time. Besides, the Potency result in assay [9], in [10] and in assay [12] was “inactive” in each case. Moreover, the result in [4] was inactive. Further, in assay [12], the viability change is -1.86%.
In the case of `Cn1c(=O)c2[nH]c(-c3ccccc3)nc2n(C)c1=O`, the Potency entry in [18], in assay [3], in assay [17], in assay [7], in assay [16] and in assay [8] was “inactive” throughout. Moreover, the Potency entry in [9], in assay [10], in [15] and in assay [14] was “inactive” each time. Besides, the call in assay [4], in assay [5], in assay [6] and in assay [13] was inactive. Moreover, the activation in assay [11] is 0.875% (inactive).
As to `CCOC(=O)N1CCN(/[N+]([O-])=N/Oc2ccc([N+](=O)[O-])cc2[N+](=O)[O-])CC1`, the Potency in [1] is 6.7 µM (active). Besides, the Potency entry in [2], in [3], in [7], in assay [16] and in [9] was “inactive” throughout. Also, the compound was classed as inactive in [4] and in [13].
With `C=CCCCCCCCCC(=O)O`, the outcome in assay [19] was inactive.
As for `O=C(O)c1cc(=O)c2ccccc2[nH]1`, the Potency result in [2], in [3], in assay [7], in assay [16], in assay [8] and in assay [9] was “inactive” throughout. Moreover, the Potency entry in assay [10] and in assay [14] was “inactive” throughout. Also, the Potency in assay [17] was 0.0474 µM (active). For the same compound, the call in assay [4], in assay [5] and in assay [6] was inactive. In addition, the activation in [11] was 0.125% (inactive).
